# The list is not random: actives were taken first. Their share in the collection is about 3.1%.
# uPA surface inh – cell surface uPA generation inhibition; cell surface uPA generation assay, qHTS; Potency, µM (highest dose often 38.3 µM), inactives show at the top dose activity change, negative = inhibition, hits mostly inhibitors; actives 0.31% (n = 330,000); active = well fitted inhibition curve with a large enough effect; inconclusive = small, poorly fitted or top-dose-only effect; inactive = no such curve, though single readings can be large or run the other way; tested in mouse RAW 264.7 cells; note: potency is the fitted concentration of half-maximal effect; % is set by controls: 0 for no effect and ±100 for the full control effect; nearly all actives have a fitted effect of over 55% in size
# TSHR antagonist – antagonists of human thyroid stimulating hormone receptor | actives 0.2% (n = 330,000) | activity change, negative = inhibition, % at 11.5 µM | TSHR-expressing cells, TSH-stimulated cAMP HTRF, 2 h; active compounds read low | P16473;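 active = activity change below a set negative limit, meaning inhibition stronger than a set level, cut at about -70% in these data; inconclusive = activity change between two set negative limits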; note: % is set by controls: 0 for no effect and ±100 for the full control effect
#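 Antagonism was scored as loss of TSH-driven cAMP in TSHR cells, stimulated with 4nM TSH (EC80) for 2 hours at 37 deg C and detected by homogeneous HTRF competition immunoassay.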
# VDR inhibitor – vitamin D3 receptor (human) inhibition. VDR-SRC2-3 peptide fluorescence polarization, 2 h. actives 0.93% (n = 400,000). Potency, µM, inactives show max response, negative = inhibition, most hits filed as inhibitors. AID 504847; note: potency is the fitted concentration of half-maximal effect; % is set by controls: 0 for no effect and ±100 for the full control effect
#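 Compounds are added to VDR with labelled SRC2-3 coactivator peptide and held 2 h at room temperature. Inhibition of the VDR–peptide interaction is then read as a change in fluorescence polarization.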
# PLK1 PBD inh – inhibitors of human PLK1 polo-box domain binding. actives 2.8% (n = 360,000). Potency, µM, inactives show max response, negative = inhibition, hits mostly inhibitors. Plk1 PBD binding of FITC phosphopeptide, fluorescence polarization; note: potency is the fitted concentration of half-maximal effect; series mostly up to about 57 µM; % is set by controls: 0 for no effect and ±100 for the full control effect; nearly all actives have a fitted effect of over 65% in size
# PTAP TSG101 blk – blocks PTAP/TSG101 interaction to inhibit HIV-1 budding; Potency, µM (highest dose often 115 µM), for inactives: at the top dose activity change, negative = inhibition, most hits filed as inhibitors; Q99816; AID 493005; 340,000 tested, under 10 active; Fluorescence polarization, FITC-PTAP peptide / Tsg101 binding; active = well fitted inhibition curve with a large enough effect in the main read-out, with a control signal flat, not every such curve was filed as active; inconclusive = small, poorly fitted or top-dose-only effect, or effect the other way, or a change in a side signal; inactive = no such curve, though single readings can be large or run the other way; note: potency is the fitted concentration of half-maximal effect; % of control where 0% means no effect
# Target sequence (Q99816 whole entry, looked up): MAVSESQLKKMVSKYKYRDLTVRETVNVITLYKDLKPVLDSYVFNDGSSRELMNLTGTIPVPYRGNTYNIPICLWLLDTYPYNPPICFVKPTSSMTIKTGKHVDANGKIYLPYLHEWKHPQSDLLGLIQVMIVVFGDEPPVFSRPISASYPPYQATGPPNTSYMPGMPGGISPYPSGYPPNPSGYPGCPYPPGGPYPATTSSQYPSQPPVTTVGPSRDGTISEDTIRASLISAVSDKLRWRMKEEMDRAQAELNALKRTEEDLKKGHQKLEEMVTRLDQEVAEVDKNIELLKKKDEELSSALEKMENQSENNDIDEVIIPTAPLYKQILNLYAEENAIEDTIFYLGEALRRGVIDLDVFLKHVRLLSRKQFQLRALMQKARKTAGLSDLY
#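 Steps: Tsg101 binding domain dispensed (10 uM final), compounds pinned in DMSO, FITC-labeled PTAP-motif peptide added (50 nM final); after 20 min binding at room temperature, polarization measured.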
# TbPYK confirm – Trypanosoma brucei pyruvate kinase inhibition, cherry-pick confirmation; shares compounds with PLK1 PBD inh; recombinant TbPYK, Kinase-Glo ATP luminescence; Potency, µM (doses to about 76.9 µM), for inactives: at the top dose activity change, negative = inhibition, most hits filed as inhibitors; actives 67% (n = 890); note: potency is the fitted concentration of half-maximal effect; % is set by controls: 0 for no effect and ±100 for the full control effect; nearly all actives have a fitted effect of over 70% in size
# TbPYK orthogonal – TbPYK inhibition, orthogonal confirmation; shares compounds with PLK1 PBD inh; recombinant TbPYK, ADP-Glo luminescence, 60 min; Potency, µM (doses to about 76.9 µM), without a hit: top-dose activity change, negative = inhibition, actives largely listed as inhibitors; actives 62% (n = 890); note: potency is the fitted concentration of half-maximal effect; % is set by controls: 0 for no effect and ±100 for the full control effect; nearly all actives have a fitted effect of over 75% in size
# Active calls of the source: *; ? = inconclusive; . = no result shown. Unless noted, calls come from the whole dose curve; as a rule, active = well fitted curve in the direction sought with a large enough effect; inconclusive = small, poorly fitted or top-dose-only effect, or another doubt; inactive = no such curve, though single readings can be large; an effect the other way counts as inactive or inconclusive.
SMILES,uPA surface inh,TSHR antagonist,VDR inhibitor,PLK1 PBD inh,PTAP TSG101 blk,TbPYK confirm,TbPYK orthogonal
CCc1cccc(NC(=O)CSC2=NS(=O)(=O)c3ccccc32)c1,-16%,-1,13µM*,11µM*,-2%,18µM*,18µM*
Cc1cc(C)c2c(=O)cc(C(=O)Nc3nc4ccc(F)cc4s3)oc2c1,.,.,7%,.,.,.,.
CNC(=S)Nc1cc(S(=O)(=O)Nc2cc(Cl)ccc2Cl)ccc1N1CCCC1,8%,-2,17%,?,0%,.,.
Clc1nssc1=Nc1ccc(Br)cc1,-1%,-30,35µM*,2.1µM*,5%,8.9µM*,11µM*
CCCOc1ccc(C(=O)Nc2ccc(NC(=O)c3ccccc3)c(Br)c2)cc1,.,.,-7%,.,.,.,.
COC(=O)c1sc(NC(=O)c2cc(-c3ccccc3)nc3ccccc23)c(C#N)c1C,-12%,-48,?,2.7µM*,-2%,7.1µM*,7.1µM*
O=c1ccc2nc3ccccc3sc-2c1,.,.,.,21µM*,.,13µM*,?
COc1ccc(CNC(=O)C2CCN(S(=O)(=O)c3ccc(N4CCCC4=O)cc3)CC2)cc1,.,.,.,1%,.,.,.
C[C@@H]1[C@@H](Sc2ccccc2)CC(=O)O[C@@H]1c1ccc(-c2ccccc2)cc1,?,.,4%,-1%,5%,.,.
COc1ccc(-n2c(=O)c(-c3ccccc3)nc3cncnc32)cc1,.,.,-3%,.,.,.,.
O=C(O)/C=C/C(=O)NNC(=O)c1cc(-c2ccccc2)n[nH]1,-7%,7,?,30µM*,-2%,?,?
CS(=O)(=O)N1CCC2(CC1)CN(c1ccccn1)C2,.,.,13%,.,.,.,.
COc1ccc(N2CSC3=C(C#N)C(c4cc(OC)c(OC)cc4OC)CC(=O)N3C2)c(OC)c1 (centres undefined),-29%,-4,45µM*,12µM*,-1%,0.63µM*,2.8µM*
CC(=O)/C(=N\Nc1ccc(Cl)cc1Cl)Sc1nnc(-c2ccccc2)n1-c1ccccc1,0%,16,-12%,-9%,-1%,?,14µM*
CCOC(=O)c1sc(N/N=C/c2ccccc2)nc1C,3%,-7,45µM*,8.4µM*,-1%,14µM*,28µM*
Cc1cccc(NC(=O)CO/N=C/c2ccc3c(c2)OCO3)c1,6%,0,-11%,-5%,1%,.,.
CCOC(=O)C1(C)CCN1C(=O)c1ccc(C(F)(F)F)cc1 (centres undefined),.,.,.,-13%,.,.,.
COc1ccc(CCNC(=O)Cn2c(=O)nc(-c3ccccc3)c3cc(Cl)ccc32)cc1OC,.,.,13%,.,.,.,.
COc1ccccc1NC(=O)C1CCCN(c2nnc(C)c3c(C)n(-c4ccccc4)nc23)C1 (centres undefined),.,.,6%,.,.,.,.
CC1CCN(C(=S)NC(=O)c2cccs2)CC1,0%,1,7%,-1%,-2%,?,14µM*
Cc1ccc(C(=O)c2cc([N+](=O)[O-])ccc2N2CCCCC2)cc1,-13%,4,-16%,-6%,-3%,.,.
O=c1[nH]c2sc3c(c2c2nncn12)CCCC3,.,15,2%,-26%,-3%,?,35µM*
CCN(CC)c1ccc(N=C2C(=O)Nc3ccccc32)cc1,-3%,-15,?,-27%,6%,?,-4%
CC1C=CCC2C(=O)N(c3cccc(C(=O)NCc4ccccc4)c3)C(=O)C12 (centres undefined),-7%,-4,24%,-8%,-4%,?,?
O=C(O)/C=C/c1ccccc1,.,.,10%,.,.,.,.
SMILES,uPA surface inh,TSHR antagonist,VDR inhibitor,PLK1 PBD inh,PTAP TSG101 blk,TbPYK confirm,TbPYK orthogonal
c1cncc(Nc2nc(-c3cccs3)cs2)c1,.,4,?,19µM*,-2%,-21%,?
Cc1ccc(/C=C/C(=O)Nc2cccc3ncccc23)o1,?,3,-7%,?,-1%,?,?
CO[C@]1(NC(=O)C2SC(=C(C(N)=O)C(=O)O)S2)C(=O)N2C(C(=O)O)=C(CSc3nnnn3C)CS[C@H]21 (some centres undefined),.,.,-4%,.,.,.,.
Cc1cc(N=Cc2c(O)ccc3cc(Br)ccc23)no1,0%,-7,-16%,5.3µM*,-3%,18µM*,7.1µM*
C=CCN(C)CCCCCCOc1ccc(C(=O)c2ccc(Br)cc2)c(F)c1,.,.,-2%,.,.,.,.
CCc1sc(Nc2cccc(C)c2C)nc1-c1cc2cccc(OC)c2oc1=O,.,.,17%,.,.,.,.
Cc1csc(N=Nc2ccc(N(C)C)cc2)[n+]1[O-],.,.,.,-2%,.,18µM*,12%
COCCN(Cc1cc2cccc(C)c2n2nnnc12)C(=O)C(F)(F)F,.,26,-16%,-5%,4%,3%,-8%
COc1ccc(N2CC(NC(=O)c3ccc(S(=O)(=O)N4CCCC4)cc3)CC2=O)cc1 (centres undefined),.,.,6%,.,.,.,.
Cc1ccc(S(=O)(=O)NCC(Nc2cccc(Cl)c2)c2ccccc2)cc1 (centres undefined),.,.,11%,.,.,.,.
COc1ccc(OC)c(NC(=O)CSc2ccc(-c3ccco3)nn2)c1,1%,0,?,?,-1%,20µM*,25µM*
COc1cccc(-n2c(COc3ccc(C)cc3)nnc2SCC(N)=O)c1,-1%,-12,-17%,-7%,-3%,.,.
O=C1COc2ccc(-c3csc(NCC4CCCO4)n3)cc2N1 (centres undefined),7%,-10,5%,-12%,-1%,.,.
Cc1[nH]n(-c2ccccc2)c(=O)c1N=Nc1ccc2c(c1)OCCO2,-10%,-6,-1%,0%,0%,.,.
O=[N+]([O-])c1ccc2c(c1)-c1ccccc1C2O (centres undefined),.,.,.,8.4µM*,.,?,35µM*
Cc1ccc(/C=C/C(=O)Nc2cccnc2)o1,17%,35,-6%,?,1%,28µM*,40µM*
COCCn1c(=S)[nH]c2sc3c(c2c1=O)CCCC3,0%,41,-18%,-14%,2%,10µM*,10µM*
CCC1Oc2ccc(C)cc2N(CC(=O)N(Cc2ccc(C)o2)C2CCCC2)C1=O (centres undefined),-2%,0,?,?,-5%,16µM*,16µM*
